The record followed here is ChEMBL document CHEMBL1157539, “Thousands of chemical starting points for antimalarial lead identification” (Nature, 2010).

Holding throughout (assay type): functional
Experiment [1] has as its system Plasmodium falciparum. Put plainly: GSK_TCMDC: Inhibition of Plasmodium falciparum 3D7 in whole red blood cells, using parasite LDH activity as an index of growth. Test compounds present at 2uM.
Experiment [2] deals with Plasmodium falciparum. As to the kind of experiment: GSK_TCMDC: Inhibition of Plasmodium falciparum Dd2 in whole red blood cells, using parasite LDH activity as an index of growth. Test compounds present at 2uM.
The subject of the next experiment is HepG2. As to the kind of experiment: GSK_TCMDC: Percent inhibition of human HepG2 cell line. Test compounds present at 10uM.

For orientation: Inhibition means the share of the control response that was lost under treatment. For the compound `CCC1(C)CC(CCNCc2ccccc2O)(c2ccccc2OC)CCO1.Cl` (stereo not drawn), the Inhibition was 94% in the experiment with Plasmodium falciparum [1], 93% with Plasmodium falciparum [2] and 10% in the experiment on HepG2.
As for `CN1CCC(C(=O)Nc2ccc(-c3ccc(-c4nc5ccccc5[nH]4)cc3)cc2)CC1`, the Inhibition in the experiment on Plasmodium falciparum [1] is on record as 100%; in the experiment on Plasmodium falciparum [2], 94%; with HepG2 it was 28%.
Take `COc1ccc2nccc([C@@H](O)CN3CCC(NCCOc4ccccc4[N+](=O)[O-])CC3)c2c1.O=C(O)C(=O)O`: the Inhibition with Plasmodium falciparum [1] is on record as 100%; in the experiment on Plasmodium falciparum [2] it was 98%; in the experiment with HepG2, 4%.
Regarding `NC1=NC2(CCCCC2)N(OCCCCCCc2ccccc2)C(N)=N1`, the Inhibition in the experiment on Plasmodium falciparum [1] turned out to be 100%; in the experiment with Plasmodium falciparum [2], 69%; in the experiment on HepG2, 73%.
The matching figures for `O=C(Cn1c(CCc2cccc(F)c2F)cc(=O)c2ccccc21)N(Cc1ccc(-c2ccc(C(F)(F)F)cc2)cc1)C1CCN(CCO)CC1.O=C(O)C(O)C(O)C(=O)O`: 91%, 84% and 82%.
Taken in the same sequence, the figures for `COc1ccc(C=NNc2nc3ccccc3[nH]2)cc1O` were 95%, 13% and 15%.
With `O=C(O)C(F)(F)F.Oc1ccc(CCNc2nc(NCCCOc3cccc(-c4ccccc4)c3)nc(N3CCNCC3)n2)cc1`, the Inhibition in the experiment with Plasmodium falciparum [1] is 89%; in the experiment with Plasmodium falciparum [2], 14%; in the experiment on HepG2, 40%.
On to `O=C(O)C(F)(F)F.OC1CCCN(Cc2ccc(-c3ccc(-c4nc5ccccc5[nH]4)cc3)cc2)C1` (stereo not drawn), for which the values for the Inhibition in the experiment on Plasmodium falciparum [1], in the experiment on Plasmodium falciparum [2] and in the experiment with HepG2 were 100%, 77% and 46%, respectively.
Regarding `CCOC(=O)c1c(C)n(-c2ccc(Cl)cc2)c2ccc(OC(=O)C=Cc3ccccc3)cc12`, the figures for the Inhibition in the experiment with Plasmodium falciparum [1], in the experiment on Plasmodium falciparum [2] and in the experiment on HepG2 were 99%, 92% and 3%, respectively.
On to `COc1ccc(C2CC(c3ccccc3)=NN2C(=O)c2ccc(Br)o2)cc1` (stereo not drawn), for which the Inhibition is 96% in the experiment on Plasmodium falciparum [1], 45% with Plasmodium falciparum [2] and 6% in the experiment on HepG2.
The matching figures for `CC1CN(c2ncc(-c3ccc(CNC4Cc5ccccc5C4)cc3)cn2)CC(C)N1.O=CO` (stereo not drawn): 85%, 78% and 27%.
Taken in the same sequence, the figures for `Fc1cccc(COc2ccc(Nc3ncnc4sc(C#C[C@H]5CC[C@H](CN6CCOCC6)N5)cc34)cc2Cl)c1` were 92%, 23% and 16%.
For the compound `CCn1c2ccccc2c2cc(C=NN=c3cc(C)[nH]c4ccccc34)ccc21`, the results for the Inhibition in the experiment with Plasmodium falciparum [1], with Plasmodium falciparum [2] and in the experiment with HepG2 were 100%, 97% and 19%, respectively.
As for `O=C(Nc1nccs1)c1cc(-c2cccnc2)nc2ccc(Br)cc12`, the Inhibition in the experiment on Plasmodium falciparum [1] is 100%; in the experiment with Plasmodium falciparum [2] it was 79%; in the experiment with HepG2, 7%.
`O=[N+]([O-])c1ccc(Nc2nc(N/N=C/c3cc(Cl)cc(Cl)c3O)nc(Nc3ccccc3)n2)cc1`: the figures for the Inhibition in the experiment with Plasmodium falciparum [1], with Plasmodium falciparum [2] and in the experiment on HepG2 were 100%, 72% and 29%, respectively.
`O=C(Nc1ccc(Cl)cc1)Nc1cccc(-c2cccc(-c3nc4cc(F)ccc4[nH]3)c2)c1`: the Inhibition with Plasmodium falciparum [1] was found to be 100%; in the experiment with Plasmodium falciparum [2], 84%; in the experiment on HepG2 it was 79%.
The matching figures for `O=C(N[C@@H](Cc1ccccc1)C(=O)NCc1cccc2ccccc12)c1ccc(O)c(-c2ccc(Cl)c(Cl)c2)c1`: 100%, 97% and 0%.
The matching figures for `CS(=O)(=O)O.CSc1ccc2ccccc2c1CCNCCCCNCCc1c(SC)ccc2ccccc12`: 100%, 60% and 99%.
In the case of `C=CCc1ccc(C[C@H](NC(=O)OC(C)(C)C)C(=O)OC)cc1`, the Inhibition turned out to be 98% in the experiment on Plasmodium falciparum [1], 98% in the experiment with Plasmodium falciparum [2] and 77% with HepG2.
For `CCCc1ccc(-c2csc(NC(=O)c3ccc([N+](=O)[O-])o3)n2)cc1`, the figures for the Inhibition with Plasmodium falciparum [1], in the experiment with Plasmodium falciparum [2] and in the experiment on HepG2 were 85%, 13% and 72%, respectively.
The matching figures for `CCc1nc2nc(C)cc(Nc3ccc4c(c3)OCCO4)n2n1`: 88%, 55% and 8%.
In the case of `O=C(Nc1ccc(Cl)c(Cl)c1)C1CCC(=O)N1[C@@H](Cc1ccccc1)C(=O)NCCc1ccc(Cl)cc1` (stereo partly drawn), the Inhibition in the experiment on Plasmodium falciparum [1] was 95%; in the experiment with Plasmodium falciparum [2] it was 0%; in the experiment on HepG2, 3%.
The matching figures for `O=C(Cn1c(CCc2cccc(F)c2F)nc(=O)c2cccnc21)N(Cc1ccc(-c2ccc(C(F)(F)F)cc2)cc1)C1CCN(C2CCOCC2)CC1.O=C(O)C(O)C(O)C(=O)O`: 94%, 67% and 100%.
`COc1ccccc1C1CC(c2ccccc2)=NN1C(=O)c1ccccc1` (stereo not drawn): the Inhibition in the experiment on Plasmodium falciparum [1] came to 100%; with Plasmodium falciparum [2] it was 93%; with HepG2, 13%.
Take `Br.CC1(C)N=C(N)N=C(N)N1OCC1COc2ccccc2O1` (stereo not drawn): the values for the Inhibition with Plasmodium falciparum [1], in the experiment with Plasmodium falciparum [2] and with HepG2 were 96%, 66% and 56%, respectively.
The matching figures for `COc1ccc2nc3ccccc3c(NCCN3CCN(C)CC3)c2c1`: 81%, 10% and 11%.
Taken in the same sequence, the figures for `CC(C)(C)COC(=O)c1ccc(NC(=O)N[C@@H](Cc2ccc(O)cc2)C(=O)NC2CCN(Cc3ccc(O)cc3)C2)cc1.O=C(O)C(F)(F)F` (stereo partly drawn) were 94%, 21% and 3%.
With `CCOc1cc(O)c(-c2nc(N)ncc2-c2ccc3c(c2)OCCO3)cc1CC`, the Inhibition was 99% in the experiment with Plasmodium falciparum [1], 68% with Plasmodium falciparum [2] and 0% in the experiment on HepG2.
The matching figures for `CC(C)(C)c1ccc(N2C(N)=NC(N)=NC2(C)C)cc1.Cl`: 93%, 0% and 27%.
As for `COc1ccc(CNCc2ccsc2)cc1-c1ccc(S(=O)(=O)NCCN2CCCC2)c(C)c1.O=C(O)C(F)(F)F`, the results for the Inhibition in the experiment with Plasmodium falciparum [1], with Plasmodium falciparum [2] and with HepG2 were 85%, 43% and 49%, respectively.
In the case of `Cc1nc(-c2nc(NCCc3ccncc3)ncc2-c2ccsc2)sc1C`, the Inhibition with Plasmodium falciparum [1] came out at 92%; with Plasmodium falciparum [2], 87%; in the experiment with HepG2, 10%.
